In all, about 68,000 sequences were measured (“fluorescence intensity (a.u.)”: median about 9,100, highest 2% from about 16,000 on). The sample holds the highest values, similar sequences and a random draw of the others, so the mix is not that of the screen.
Biological target: OsWRKY34 (Oryza sativa, UniProt Q0JBA9 1-250)
Test: protein-binding microarray (RPBM); PBS, 2% BSA, 51.3 ng/ul salmon testes DNA, 50 uM zinc acetate, 200 nM TF, 25 C, 1 h; high values mean tight binding
Conditions: protein: recombinant; tags: N-terminal polyhistidine and DsRed monomer fusion (pET32a); label: CyDye5-dUTP incorporated in the synthesized complementary strand; 3' TTTTT single-stranded linker to array surface; dsDNA, one strand shown
Procedure, shortened: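 Per-feature fluorescence intensity (arbitrary units), read on an Axon 4000B scanner, is the binding signal. Transcription factors carrying an N-terminal polyhistidine tag and DsRed fusion were expressed in E. coli BL21-CodonPlus and purified on Ni–NTA. A custom Agilent array, made double-stranded by primer extension with Cy5-dUTP and blocked with 2% BSA, was incubated with 200 nM protein in PBS, 2% BSA, salmon testes DNA and 50 µM zinc acetate at 25 °C for 1 h and then washed.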

OsWRKY34, sequence (Q0JBA9 entry or part of it): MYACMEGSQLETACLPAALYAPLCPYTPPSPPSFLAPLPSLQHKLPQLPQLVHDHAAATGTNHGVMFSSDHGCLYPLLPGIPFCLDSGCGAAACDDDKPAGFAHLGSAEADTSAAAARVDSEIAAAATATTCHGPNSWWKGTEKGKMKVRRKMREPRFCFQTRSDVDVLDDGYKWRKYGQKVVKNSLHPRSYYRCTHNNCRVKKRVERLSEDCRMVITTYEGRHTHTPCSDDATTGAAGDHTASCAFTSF

| Sequence | binding signal |
| --- | --- |
| TGGTTGGTTTGTTGGGTTCTTTTCCTTTTTTTTGTTTCTTCGGAGTCACCTAGTGCAG | 26700 fluorescence intensity (a.u.) |
| TCTTTTTTTTTTTCATTATTGTTTGAATATTGATTTCACACGGAGTCACCTAGTGCAG | 8780 fluorescence intensity (a.u.) |
| CTGATCGAATACTCTAGCATTGCGATCTTTCCAAATTTGCCGGAGTCACCTAGTGCAG | 8510 fluorescence intensity (a.u.) |
| GGTGTGTGCTGGCTATTTGTCAAAGATTATGTGGGTTTTTCGGAGTCACCTAGTGCAG | 10400 fluorescence intensity (a.u.) |
| ATTGGATCGGATCAGATCCCTTTTGCGCACCACTCGCCTTCGGAGTCACCTAGTGCAG | 8750 fluorescence intensity (a.u.) |
| TATTACTCCCTTCGTATTTTAATGTATGACGCCGTTGACTCGGAGTCACCTAGTGCAG | 8820 fluorescence intensity (a.u.) |
| CTGCACCTAAAGCCTTTCAGAAAACTTTTCACCCTGTCAACGGAGTCACCTAGTGCAG | 8740 fluorescence intensity (a.u.) |
| GGGTCAGAGGGTAGGTTATTGTTGGGTAGGTGTGGAATTGCGGAGTCACCTAGTGCAG | 9800 fluorescence intensity (a.u.) |
| GACATAAGTTTATTATCTATATCCATAGTACGTTTAATCCCGGAGTCACCTAGTGCAG | 10100 fluorescence intensity (a.u.) |
| TCCGCTTCTGCTATCTCTCGTCACTCTTCAGTCTTCACCTCGGAGTCACCTAGTGCAG | 8050 fluorescence intensity (a.u.) |
| CCAGTCAATTTCCCCACGTGCCATCTCGCTGCATCCGCCGCGGAGTCACCTAGTGCAG | 10500 fluorescence intensity (a.u.) |
| CTTTTTTTCCAACGTTTGACCATTTGTCTTATTCAAAAAACGGAGTCACCTAGTGCAG | 8560 fluorescence intensity (a.u.) |
| ACGACAAGAACCACCTCTCTCTCTCTCTCTCACTGTCCACCGGAGTCACCTAGTGCAG | 9040 fluorescence intensity (a.u.) |
| GTCGGGGAGGTCGGGGTCAGGGAGGTCGGGGCCGGTGATGCGGAGTCACCTAGTGCAG | 18900 fluorescence intensity (a.u.) |
| GTTCTATTGTACTGGTCAGTTCAGTGGACTCGGTTCTGTTCGGAGTCACCTAGTGCAG | 9260 fluorescence intensity (a.u.) |
| TCCTGTGTTTTGCAATCCTCTGTTTTTACACTTGCATTCCCGGAGTCACCTAGTGCAG | 10400 fluorescence intensity (a.u.) |
| GGGGTTTGCTATTCTGGCTCTCTATTAAGCTCATAAAAAACGGAGTCACCTAGTGCAG | 23500 fluorescence intensity (a.u.) |
| CTGTAGTGTTGCTTGGTTTCTCTTTTTTGCCTCTTCACGGCGGAGTCACCTAGTGCAG | 13200 fluorescence intensity (a.u.) |
| AGCTTGGTTTCTGGGTTGGGTTGGGTTTGGTTGCGTTGCGCGGAGTCACCTAGTGCAG | 22700 fluorescence intensity (a.u.) |
| CTTGTACATCTGTCTTGCTAGAGTCTTTCACAAGATTACACGGAGTCACCTAGTGCAG | 8080 fluorescence intensity (a.u.) |
| GACGGGTGTTTCTAGGGTTAAGGTTAGGTTTTTTTTTTGACGGAGTCACCTAGTGCAG | 9680 fluorescence intensity (a.u.) |
| GTTGCAGGGTGGGGATTGTTAAATTTATTGTTTGGCTGGACGGAGTCACCTAGTGCAG | 16600 fluorescence intensity (a.u.) |
| CCGCCGCTTCCTCGCCACCGCCGCTGCCGCCGCCACTTCCCGGAGTCACCTAGTGCAG | 19400 fluorescence intensity (a.u.) |

| Sequence | binding signal |
| --- | --- |
| GTGGCTTGAAAGGTCTGTGTGTTCTTGTTTGGGATTGAGGCGGAGTCACCTAGTGCAG | 8440 fluorescence intensity (a.u.) |
| TTTTGCTTTGGTTGGTTTGCTCGTTTTTTTTTTCTTTTCTCGGAGTCACCTAGTGCAG | 19600 fluorescence intensity (a.u.) |
| AAATCATTTAGAAACACAACCTTTTCCACTGTTCAGGATTCGGAGTCACCTAGTGCAG | 8030 fluorescence intensity (a.u.) |
| TTTTCTTTCTTTTTCTTTTTTTTTATCGTTTTGTTCTTCTCGGAGTCACCTAGTGCAG | 10500 fluorescence intensity (a.u.) |
| TCTCTTCTCTTTCTCTCCTCTCTTTTTGCCGCCGCTCGAGCGGAGTCACCTAGTGCAG | 8900 fluorescence intensity (a.u.) |
| GGATTGGGGAGTGATTCGGTTTGTTCTTGATTTTGATTTTCGGAGTCACCTAGTGCAG | 15700 fluorescence intensity (a.u.) |
| GGGTGGGGAGGTGGTGGTCGTCGGGCAGGTGGGGAGGATGCGGAGTCACCTAGTGCAG | 23900 fluorescence intensity (a.u.) |
| ATCACTTTATGCGCACTTTTCTTTGACGCCTTCCACAATTCGGAGTCACCTAGTGCAG | 9560 fluorescence intensity (a.u.) |
| CCTACCTCCTACTCCTTATCCTCCACTTCGTCGCATTACACGGAGTCACCTAGTGCAG | 8750 fluorescence intensity (a.u.) |
| ATTTGATACTTCTCTCGCCTTTCTTTATTATTCTCCCGCTCGGAGTCACCTAGTGCAG | 8420 fluorescence intensity (a.u.) |
| CTCCCGCCGCGACTCGCCGCCGCGCGCGGCATCTCCGGCCCGGAGTCACCTAGTGCAG | 8820 fluorescence intensity (a.u.) |
| CGGGTAGGGTGGGGTGGGGCGGGGTGGGGTTGGCGGCGACCGGAGTCACCTAGTGCAG | 39500 fluorescence intensity (a.u.) |
| CTCACTCCTGGCGCCGGTGACCTCTCTGCCACTCCACCGGCGGAGTCACCTAGTGCAG | 8550 fluorescence intensity (a.u.) |
| TTAACTTTTTAGTACGTGTTTGACCATTCGTATTATTCAACGGAGTCACCTAGTGCAG | 9020 fluorescence intensity (a.u.) |
| TTCTACACTCTCTTGATCAGCTCTCACCACTATGTACACTCGGAGTCACCTAGTGCAG | 8860 fluorescence intensity (a.u.) |
| TTTTGCTTATCATATCATATATTTTCTAAGCTTGATTTTTCGGAGTCACCTAGTGCAG | 8050 fluorescence intensity (a.u.) |
| CTCTGTTGGTTTCTTGCGGTTTTGATTATTTGTTTGTGGTCGGAGTCACCTAGTGCAG | 11900 fluorescence intensity (a.u.) |
| CCTCCGTTTTTAAATATTTGATGCCGTTGACTTTTTAAAACGGAGTCACCTAGTGCAG | 19900 fluorescence intensity (a.u.) |
| GCGATGGGAGGTGGGCGACGCGAGGGAGAGGGGAGAGGGGCGGAGTCACCTAGTGCAG | 18500 fluorescence intensity (a.u.) |
| TGTTGTTTTTTATGTGTGAACCTCTTTGATCTCAATGCAACGGAGTCACCTAGTGCAG | 8510 fluorescence intensity (a.u.) |
| ATTGGTCGTCTTGCTGAGCTCTCGTACTTGGATCTCTCTACGGAGTCACCTAGTGCAG | 11100 fluorescence intensity (a.u.) |
| GGTGCGTGGGTGGTGGTCTTTTTCTTTTTCCTAGTTACGACGGAGTCACCTAGTGCAG | 29400 fluorescence intensity (a.u.) |
| GGTATAGTTTTATACTGTTTATATCCAACGTTTGACCGTTCGGAGTCACCTAGTGCAG | 10200 fluorescence intensity (a.u.) |
